We go through 25 molecules from the supplement of paper PMC9402605.

SMILES strings stand for the structures. ± gives the standard deviation of the averaged measurements.

The test concerns Caenorhabditis elegans N2. Put plainly: egg-laying rate relative to DMSO control (M9 buffer background) (fraction of control); higher = more egg-laying. The settings on record: 60 µM, 1 h. On the procedure: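 About 20 young-adult wild-type C. elegans (N2) per well in 96-well plates were exposed to 60 uM compound for 1 h at room temperature, either in M9 buffer (to find stimulators) or in 12.3 mM serotonin + 7.7 mM nicotine (NS, to find inhibitors). Eggs per worm per hour were counted by automated imaging and normalised to the mean of proximal DMSO control wells. Values average the primary screen and two retests of the worm-active (wactive) Egl modulators.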
Molecule `Cc1ccn2cc(-c3ccc(F)cc3)nc2c1` [wact-436] returned an egg-laying rate of 1.94 ± 0.73.
Then `O=C1CC(N2CCN(c3ccc([N+](=O)[O-])cc3)CC2)C(=O)N1c1ccccc1F` (stereo not given) [wact-56], with 2.24 ± 0.45; and `O=[N+]([O-])c1ccc(CSc2ccc(Cl)cc2)cc1` [wact-3], with 2.13 ± 0.22.
Under `O=[N+]([O-])c1ccc(N2CCN(CC3CC=CCC3)CC2)cc1` (stereo not given) [wact-47] stands 10.6 ± 6.3; under `CCOc1ccc(C(=O)c2cccs2)cc1` [wact-471], 2.49 ± 2.2.
As to `Cc1ccc(-c2cnc(-c3ccncc3)o2)cc1` [wact-23], the egg-laying rate was 3.94 ± 1.5.
In turn, `CCC1CCC(N2CCN(c3ccc([N+](=O)[O-])cc3)CC2)CC1` (stereo not given) [wact-6] gave an egg-laying rate of 7.85 ± 2.4.
Then `COc1ccc(C=Cc2ccccn2)cc1` [wact-622], with 1.19 ± 0.28; and `O=[N+]([O-])c1ccc(N2CCN(CC3CC4C=CC3C4)CC2)cc1` (stereo not given) [wact-46], with 11 ± 6.7.
Under `O=[N+]([O-])c1ccc(N2CCN(CC3CCCCC3)CC2)cc1` [wact-45] stands 4.22 ± 1.8; under `O=[N+]([O-])c1ccc(-n2ccc3ccccc32)cc1` [wact-213], 2.13 ± 1.5.
For the molecule `CCc1ccc(-c2cn3ccsc3n2)cc1` [wact-434], the egg-laying rate stood at 1.53 ± 0.93.
The molecule `Cc1ccccc1C(=O)NCCc1ccccc1` [wact-406] returned an egg-laying rate of 0.741 ± 0.36.
In turn, `O=[N+]([O-])c1ccc(N2CCc3ccccc3C2)nc1` [wact-421] displayed an egg-laying rate of 1.83 ± 0.59.
Under `c1csc(-c2cnc3ccccc3n2)c1` [wact-21] stands 4.69 ± 1.8.
Under `Ic1cccc(-c2nnc(-c3ccccc3)o2)c1` [wact-51] stands 2.92 ± 1.6; under `O=C(Nc1cccc(Cl)c1)N1CCN(c2ccc([N+](=O)[O-])cc2)CC1` [wact-31], 2.02 ± 0.75; under `O=C(Nc1ccc(I)cc1)c1ccco1` [wact-27], 3.06 ± 1.5.
Molecule `CCSc1nnc(-c2ccc(Cl)cc2Cl)o1` [wact-4] came in with an egg-laying rate of 4.56 ± 1.9.
`c1ccc(CSc2nnc(-c3ccccc3)o2)cc1` [wact-38]: the egg-laying rate was 8.44 ± 0.94.
Under `Brc1cccc(-c2cn3ccccc3n2)c1` [wact-435] stands 0.576 ± 0.34; under `Clc1ccc(-c2cn3ccsc3n2)cc1` [wact-1], 1.94 ± 0.54; under `Fc1ccc(-c2cn3ccsc3n2)cc1` [wact-433], 3.02 ± 1.1.
Under `Cc1ccccc1C(=O)NCCSC1CCCCC1` [wact-494] stands 1.03 ± 0.24.
In turn, `CCCCOC(=O)Nc1ccc([N+](=O)[O-])cc1` [wact-419] gave an egg-laying rate of 2.9 ± 0.58.
